Compounds with a hit are over-represented: about 2.4% of the library has one in this group of screens.
PKM2 act – qHTS Assay for Activators of Human Muscle isoform 2 Pyruvate Kinase; purified PKM2, Kinase-Glo ATP luminescence, activation; response scale: 0% is enzyme alone, no compound; Potency, µM (highest dose often 57.5 µM), for the others: top-dose activation, hits mostly activators; 0.34% of 260,000 active; also: % is scaled to controls: 0 for no effect and ±100 for the full control effect; nearly all actives have a fitted effect of over 55% in size
Target sequence (P14618 whole entry, looked up, canonical isoform): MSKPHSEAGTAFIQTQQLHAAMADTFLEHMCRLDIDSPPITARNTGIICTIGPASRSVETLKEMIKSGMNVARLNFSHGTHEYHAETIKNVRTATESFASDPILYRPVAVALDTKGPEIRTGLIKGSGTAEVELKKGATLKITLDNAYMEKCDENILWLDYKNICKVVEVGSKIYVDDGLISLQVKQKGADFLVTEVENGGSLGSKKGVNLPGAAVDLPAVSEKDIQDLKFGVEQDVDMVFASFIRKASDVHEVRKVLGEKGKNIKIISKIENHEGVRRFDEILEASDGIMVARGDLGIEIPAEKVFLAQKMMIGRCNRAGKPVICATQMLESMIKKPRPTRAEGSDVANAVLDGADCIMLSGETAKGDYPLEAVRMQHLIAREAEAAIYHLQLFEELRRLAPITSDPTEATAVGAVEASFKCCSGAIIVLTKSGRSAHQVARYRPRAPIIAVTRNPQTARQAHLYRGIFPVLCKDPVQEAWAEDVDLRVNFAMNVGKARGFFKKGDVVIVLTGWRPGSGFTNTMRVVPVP
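Kinase-Glo luminescence reports ATP generated from ADP (0.1 mM) and PEP (0.5 mM) by purified hPK-M2 after 1 h at room temperature, pH 7.2 imidazole buffer; intermediate enzyme activity allows detecting inhibitors and activators.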
Tb PFK block – qHTS Assay to Find Inhibitors of T. brucei phosphofructokinase | ATP-dependent 6-phosphofructokinase (Trypanosoma brucei brucei), O15648 | T. brucei PFK, ADP-Glo luminescence | Potency, µM (doses to about 57.5 µM), for the others: at the top dose activity, negative = inhibition, actives largely listed as inhibitors | 0.17% of 330,000 active | AID 485367, 2010;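 also: 0% = uninhibited 1x PFK enzyme wells and -100% = no-enzyme wells; nearly all actives have a fitted effect of over 60% in size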
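1.25 nM PFK with 0.5 mM F6P and 0.1 mM ATP in 0.1 M TEA pH 8.0, 5 mM MgCl2, incubated 45 min at room temperature; ADP measured by ADP-Glo luminescence; compounds titrated up to 57 uM.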
Rango complex inh – qHTS Assay for Inhibitors of Rango (Ran-regulated importin-beta cargo) - Importin beta complex formation | Potency, µM (highest dose often 92.2 µM), for the others: top-dose inhibition of complex formation | 0.031% of 340,000 active | AID 540263, 2011 | Rango CFP/YFP FRET sensor + importin beta, 45 min; calls by dose curve;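 also: 0% = DMSO wells and 100% = buffer wells lacking importin beta; nearly all actives have a fitted effect of over 15% in size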
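Inhibition scored from the CFP 486 nm/YFP 530 nm FRET ratio 45 min after adding 0.125 microM importin beta to 50 nM Rango biosensor preincubated 5 min with compound (room temperature, PBS with DTT, Tween-20, BSA). No-importin wells as positive control.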
Rango dissoc inh – qHTS Assay for Inhibitors of RanGTP induced Rango (Ran-regulated importin-beta cargo) - Importin beta complex dissociation; Snurportin-1 (Homo sapiens) + GTP-binding nuclear protein Ran (Homo sapiens) + Importin …; Biochemical FRET Rango-importin beta, RanGTP-induced dissociation; Potency, µM (highest dose often 46.1 µM), for inactives: at the top dose activity change, negative = inhibition; 0.071% of 340,000 active; calls by dose curve; also: % of control where 0% means no effect; nearly all actives have a fitted effect of over 45% in size
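Two FRET readings bracket the reaction: one 5 min after compound meets Rango–importin beta, another 45 min after RanGTP-RCC1 (0.6 uM Ran, 0.2 uM RCC1, 2 mM GTP) is added. Only the second defines inhibition.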
PGK inhibitor – qHTS Assay to Find Inhibitors of Phosphoglycerate Kinase; Phosphoglycerate kinase, glycosomal (Trypanosoma brucei brucei), P07378; Potency, µM (highest dose often 57.5 µM), without a hit: at the highest dose activity change, negative = inhibition, usual class: inhibitors; PGK/GAPDH coupled, Kinase-Glo luminescence, 60 min; 0.043% of 380,000 active; also: % is scaled to controls: 0 for no effect and ±100 for the full control effect; nearly all actives have a fitted effect of over 60% in size
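Recombinant glycosomal PGK reaction used 1,3-bisphosphoglycerate generated in-well by GAPDH (100nM final) in 100mM TEA pH 7.6, 5mM MgCl2, 0.01% Tween-20. After 60 minutes at room temperature, ATP was read by Kinase-Glo Plus luminescence end-point.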
ELG1 DNA repair – qHTS screen for small molecules that inhibit ELG1-dependent DNA repair in human embryonic kidney (HEK293T) cells expressing luciferase-tagged ELG1 | HEK293T ELG1-luciferase reporter, luminescence, 16 h; DNA damage induced by 5-fluorouridine | Potency, µM (doses to about 46.1 µM), for inactives: top-dose activity change, negative = inhibition, usual class: inhibitors | 2.3% of 330,000 active; also: % is scaled to controls: 0 for no effect and ±100 for the full control effect; nearly all actives have a fitted effect of over 55% in size
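Step one: seed 2,000 cells per well. Step two: pin-transfer compound or DMSO alongside 5-fluorouridine. Step three: incubate 16 hr, 37 °C, 5% CO2. Step four: add ONE-Glo, wait 30 min, read luminescence.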
An asterisk follows results filed as active; i = inactive; ? = inconclusive; / = no result shown; [ ] = dose if it differs, or a comment. Unless noted, calls follow the shape of the dose curve; as a rule, active = well fitted curve in the direction sought with a large enough effect; inconclusive = small, poorly fitted or top-dose-only effect, or another doubt; inactive = no such curve, though single readings can be large; an effect the other way counts as inactive or inconclusive. Potency is read from the fitted curve at half-maximal effect.

SMILES | PKM2 act | Tb PFK block | Rango complex inh | Rango dissoc inh | PGK inhibitor | ELG1 DNA repair
C=C1C(O)[C@@H]2O[C@]3(CC[C@H](/C=C/C(C)[C@@H]4CC(C)=CC5(O[C@H](C[C@@](C)(O)C(=O)O)CCC5O)O4)O3)CC[C@H]2O[C@@H]1C(O)CC(C)[C@H]1OC2(CCCCO2)CCC1C (stereo partly drawn) | / | -2% | 1% | -10% | 6% | 0.052µM*
CCOC(=O)c1c(C)c(P(=S)(N2CCOCC2)N2CCOCC2)n(C)c1C | -5% | 2% | -2% | 0% | -1% | 16µM*
C[C@H]1C[C@@H](C)C(=O)[C@@H]([C@H](O)CC2CC(=O)NC(=O)C2)C1 | -1% | 7% | 3% | -11% | -3% | 0.52µM*
CCCCCCn1c(O)c(C=NC2CCN(Cc3ccccc3)CC2)c(=O)[nH]c1=O | -3% | -4% | 2% | -1% | -3% | 21µM*
CCN1CCN(c2ccc(NC(C)=O)cc2Cl)CC1 | 7% | 0% | -1% | ? | i | -4%
C[C@H]1O[C@@H](O[C@H]2[C@@H](O)C[C@H](O[C@H]3[C@@H](O)C[C@H](O[C@H]4CC[C@@]5(C)[C@H](CC[C@@H]6[C@@H]5CC[C@]5(C)[C@@H](C7=CC(=O)OC7)CC[C@]65O)C4)O[C@@H]3C)O[C@@H]2C)C[C@H](O)[C@@H]1O | 0% | -1% | -5% | 12% | 3% | 0.15µM*
Cc1cccc(C)c1OCC(=O)Nc1ccc(Cl)cc1C(=O)c1ccccc1 | / | / | / | / | 10% | /
CCN1CCN(/C=N/c2nc(C)cs2)CC1 | -2% | -3% | -5% | -10% | / | ?
Cc1ccc(C(C)C)c(OCC(=O)N2CCN(Cc3nc4cc([N+](=O)[O-])ccc4n3C)CC2)c1 | 3% | -3% | -1% | -2% | -4% | 21µM*
COC1=CC(=O)[C@]2(C=C1OC)OC[C@@H]1Oc3c(ccc4c3C=CC(C)(C)O4)C(=O)[C@@H]12 | / | -1% | -2% | -3% | -4% | 1.2µM*
Cc1nnc(NC(=O)c2cccn(Cc3cccc([N+](=O)[O-])c3)c2=O)s1 | / | / | / | / | 2% | /
O=C1/C(=C/c2ccccc2)C[C@@]2(O)[C@H]3Cc4ccc(O)c5c4[C@@]2(CCN3CC2CC2)C1O5 (stereo partly drawn) | / | -18% | -4% | 1% | 0% | 18µM*
CCCCCc1nc2c(c(=O)c3ccccc3n2C)c(=O)n1C1CCCCCC1 | 7% | -3% | 7% | -2% | -4% | -8%
O=C(c1cc(S(=O)(=O)N2CCC3(CC2)OCCO3)ccc1F)N1CCC2(CC1)OCCO2 | -9% | -3% | 0% | -24% | -4% | -7%
S=P(Nn1cnnc1)(c1ccc(Br)cc1)c1ccc(Br)cc1 | 28µM* | -2% | -2% | -11% | -6% | ?
C=CC[C@@H](CC(=O)N(CCO)Cc1ccccc1)C(=O)NC[C@H](OC(=O)[C@@H](CC=C)CC(=O)OC(C)(C)C)c1ccccc1 | / | 5% | -4% | -8% | 9% | 21µM*
Cc1ccc2c(c1)C1CN(C)CCC1N2C(=O)Nc1ccc(Cl)cc1 (stereo not drawn) | 0% | 1% | -2% | 5% | / | ?
CC(C)C[C@H](NC(=O)C1CC(=O)N(c2ccc3c(c2)OCO3)C1)C(=O)NCc1ccco1 (stereo partly drawn) | / | ? | -2% | 19% | -11% | 3%
CN(CC1COc2ccccc2O1)c1nc(-c2cccnc2)nc2ccccc12 (stereo not drawn) | -7% | 3% | ? | 9% | i | 16µM*

Screening data: PubChem, National Center for Advancing Translational Sciences (NCATS)
